Measurements from PubChem BioAssay (Tox21).
Where “and” joins values, the source holds several entries; their conditions need not be identical. Equal values may be shown once. Records with an inconclusive call do not appear. Entries that show only a call come without a potency. Some structures have more than one record in an assay (separate samples or runs), and their calls can disagree. Calls of active or inactive are those of the source. The call rests on the fitted dose curve; in most records, active means well fitted curve in the direction sought with a large enough effect in the repeat runs; inconclusive means weak or mixed curves; inactive means no such curve, though single readings can be large; an effect the other way counts as inactive or inconclusive.

Legend:
[1] = Caspase-3/7 induction in HepG2 cells by small molecules, qHTS assay (AID 1346978); further: nearly all actives have a fitted effect of over 15% in size
Procedure, shortened: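 Wild-type HepG2 cells, 2,000/well, settled 5 hr at 37 C and 5% CO2, then compound-treated for 17 hr; caspase-3/7 activity read by luminescent Caspase-Glo 3/7 after 30 min at room temperature.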

[2] = Caspase-3/7 induction in CHO-K1 cells by small molecules, qHTS cell viability counter screen (AID 1346979); further: nearly all actives have a fitted effect of over 35% in size; further: potency means the concentration at half of the fitted maximal effect
Procedure, shortened: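 Seeding: 1,500 CHO-K1 cells/well. Rest: 5hr, 37C. Treatment: compounds in DMSO, 16hr. Read: CellTiter-Fluor, 1hr, fluorescence.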

[3] = Caspase-3/7 induction in CHO-K1 cells by small molecules, qHTS assay (AID 1346980); further: nearly all actives have a fitted effect of over 15% in size
Procedure, shortened: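 Wild-type CHO-K1 cells exposed to compounds for 17hr at 37 C, 5% CO2. Caspase-3/7 activity then measured by Caspase-Glo 3/7 luminescence after 30min at room temperature.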

[4] = Caspase-3/7 induction in HepG2 cells by small molecules, qHTS cell viability counter screen (AID 1346981); further: nearly all actives have a fitted effect of over 30% in size; further: potency means the concentration at half of the fitted maximal effect
Procedure, shortened: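 Multiplexed with the caspase-3/7 assay: HepG2 cells, 16 hr compound treatment, CellTiter-Fluor viability detection by fluorescence.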

[5] = target: Nuclear receptor subfamily 1 group I member 2 (Homo sapiens) (UniProt O75469); experiment: Human pregnane X receptor (PXR) small molecule agonists, qHTS assay (AID 1346982); further: nearly all actives have a fitted effect of over 35% in size; further: potency means the concentration at half of the fitted maximal effect
Procedure, shortened: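 We seeded PXR-Luc HepG2 cells in assay medium containing 5% charcoal-stripped FBS, added compounds 5 hr later, incubated 24 hr, and read luminescence with ONE-Glo reagent.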

[6] = target: Nuclear receptor subfamily 1 group I member 2 (Rattus norvegicus) (UniProt Q9R1A7); experiment: Rat pregnane X receptor (rPXR) activation by small molecules, qHTS assay (AID 1346983); conditions: rPXR luciferase reporter cells, One-Glo luminescence, 24 h; max activation: stronger effect = higher value; further: nearly all actives have a fitted effect of over 20% in size
Procedure, shortened: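 Cell-based rPXR activation assay: rPXR cells, 2,000 per well, rested 5hr at 37 C, then exposed to compounds in DMSO for 24 hr at 37 C. Luciferase activity read by One-Glo luminescence after 30 min at room temperature.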

[7] = target: Nuclear receptor subfamily 1 group I member 2 (Homo sapiens) (UniProt O75469); experiment: CYP3A4 induction through human pregnane X receptor (PXR) by small molecules, qHTS assay (AID 1346984); further: nearly all actives have a fitted effect of over 40% in size; further: potency means the concentration at half of the fitted maximal effect
Procedure, shortened: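 qHTS, concentration-response format: HepG2 DPX-2 line, PXR/CYP3A4-luc. Exposure 24 h, 37C. Substrate Luciferin-IPA 3uM final, 3 h. Detection One-Glo, 30 min RT.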

[8] = target: Nuclear receptor subfamily 1 group I member 2 (Homo sapiens) (UniProt O75469); experiment: Human pregnane X receptor (PXR) activation by small molecules, qHTS assay (AID 1346985); further: nearly all actives have a fitted effect of over 40% in size; further: potency means the concentration at half of the fitted maximal effect
Procedure, shortened: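 DPX-2 cells (HepG2 co-transfected with a PXR response element and a CYP3A4-promoter luciferase construct) were seeded at 2,000 per well, rested 5 hr at 37C, then exposed to DMSO-dissolved compounds for 24 hr. Activation was read as luciferase luminescence.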

[9] = target: Cytochrome P450 2D6 (Homo sapiens) (UniProt P10635); experiment: Cytochrome P450 Family 2 Subfamily D Member 6 (CYP2D6) small molecule antagonists: luciferase reporter qHTS assay (AID 1671196); further: nearly all actives have a fitted effect of over 50% in size; further: potency means the concentration at half of the fitted maximal effect
Procedure, shortened: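 Luminescence (RLU), read 20 min after detection reagent, indicated CYP2D6 conversion of proluciferin to luciferin during a 1 h NADPH-dependent reaction at room temperature.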

[10] = target: Cytochrome P450 2C19 (Homo sapiens) (UniProt P33261); experiment: Cytochrome P450 Family 2 Subfamily C Member 19 (CYP2C19) small molecule antagonists: luciferase reporter qHTS assay (AID 1671197); further: nearly all actives have a fitted effect of over 65% in size; further: potency means the concentration at half of the fitted maximal effect
Procedure, shortened: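 CYP2C19 P450-Glo, 1536-well qHTS. Cpd + enzyme/proluciferin substrate 10 min RT; + NADPH regen, 37C 1 h; stop with luciferin detection reagent, 20 min RT, luminescence (RLU). Pos ctrl ketoconazole.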

[11] = target: Cytochrome P450 1A2 (Homo sapiens) (UniProt P05177); experiment: Cytochrome P450 Family 1 Subfamily A Member 2 (CYP1A2) small molecule antagonists: luciferase reporter qHTS assay (AID 1671199); further: nearly all actives have a fitted effect of over 50% in size; further: potency means the concentration at half of the fitted maximal effect
Procedure, shortened: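 CYP1A2 turnover of a luminogenic substrate was quantified after 1 h with NADPH regeneration at room temperature. Furafylline served as positive control.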

[12] = target: Voltage-gated inwardly rectifying potassium channel KCNH2 (Homo sapiens) (UniProt Q12809); experiment: Human Ether-a-go-go-Related Gene (hERG) channel small molecule antagonists: fluorescence cell-based qHTS assay (AID 1671200);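 further: hERG-expressing U2OS cells given a thallium stimulus after FluxOR II dye loading; series mostly up to about 77 µM; nearly all actives have a fitted effect of over 50% in size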
Procedure, shortened: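 First, 1000 cells per well are seeded and cultured overnight at 37 C. Next, FluxOR II dye is loaded for 1 h at room temperature, protected from light. After 10 more minutes, stimulus is added and fluorescence is read.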

[13] = target: Cytochrome P450 3A4 (Homo sapiens) (UniProt P08684); experiment: Cytochrome P450 Family 3 Subfamily A Member 4 (CYP3A4) small molecule antagonists: luciferase reporter qHTS assay (AID 1671201); further: nearly all actives have a fitted effect of over 50% in size; further: potency means the concentration at half of the fitted maximal effect
Procedure, shortened: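 Enzyme and proluciferin substrate are mixed with test chemicals for 10 min, then NADPH regeneration system drives turnover for 1 h at room temperature. A detection reagent halts the reaction; luminescence after 20 min gives relative activity.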

[14] = target: Cytochrome P450 2C9 (Homo sapiens) (UniProt P11712); experiment: Cytochrome P450 Family 2 Subfamily C Member 9 (CYP2C9) small molecule antagonists: luciferase reporter qHTS assay (AID 1671198)
Procedure, shortened: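 P450-Glo proluciferin substrate with CYP2C9 enzyme; 10 min RT preincubation, then NADPH regeneration 1 h at 37C; luciferin detection reagent 20 min RT, luminescence in relative luminescence units.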

Cytochrome P450 2D6 (Homo sapiens), sequence (P10635 whole entry, looked up): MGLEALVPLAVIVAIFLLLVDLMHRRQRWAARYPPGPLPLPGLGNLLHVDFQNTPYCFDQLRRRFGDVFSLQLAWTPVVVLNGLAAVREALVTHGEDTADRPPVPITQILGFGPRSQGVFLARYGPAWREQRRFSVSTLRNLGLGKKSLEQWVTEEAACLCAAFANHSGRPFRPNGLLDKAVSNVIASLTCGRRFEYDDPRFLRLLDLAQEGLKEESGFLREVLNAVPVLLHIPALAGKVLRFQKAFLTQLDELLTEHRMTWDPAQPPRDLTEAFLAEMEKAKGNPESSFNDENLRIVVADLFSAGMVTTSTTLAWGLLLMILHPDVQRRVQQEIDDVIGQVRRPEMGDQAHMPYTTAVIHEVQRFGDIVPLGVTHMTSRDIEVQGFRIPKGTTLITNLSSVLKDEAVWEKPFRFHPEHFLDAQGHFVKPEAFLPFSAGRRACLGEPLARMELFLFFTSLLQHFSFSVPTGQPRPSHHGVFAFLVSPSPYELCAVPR
Nuclear receptor subfamily 1 group I member 2 (Rattus norvegicus), sequence (Q9R1A7 whole entry, looked up): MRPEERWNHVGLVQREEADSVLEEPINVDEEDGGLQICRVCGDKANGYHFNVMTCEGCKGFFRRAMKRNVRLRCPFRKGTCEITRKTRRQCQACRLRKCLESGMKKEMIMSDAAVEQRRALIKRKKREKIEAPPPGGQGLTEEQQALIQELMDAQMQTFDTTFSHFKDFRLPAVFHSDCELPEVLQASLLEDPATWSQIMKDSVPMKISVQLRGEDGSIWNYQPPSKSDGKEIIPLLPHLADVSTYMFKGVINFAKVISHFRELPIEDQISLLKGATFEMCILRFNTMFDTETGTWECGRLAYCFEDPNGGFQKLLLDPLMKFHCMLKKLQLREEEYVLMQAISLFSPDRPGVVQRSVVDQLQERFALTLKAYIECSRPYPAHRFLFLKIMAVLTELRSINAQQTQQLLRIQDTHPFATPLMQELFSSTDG
Cytochrome P450 2C9 (Homo sapiens), sequence (P11712 whole entry, looked up): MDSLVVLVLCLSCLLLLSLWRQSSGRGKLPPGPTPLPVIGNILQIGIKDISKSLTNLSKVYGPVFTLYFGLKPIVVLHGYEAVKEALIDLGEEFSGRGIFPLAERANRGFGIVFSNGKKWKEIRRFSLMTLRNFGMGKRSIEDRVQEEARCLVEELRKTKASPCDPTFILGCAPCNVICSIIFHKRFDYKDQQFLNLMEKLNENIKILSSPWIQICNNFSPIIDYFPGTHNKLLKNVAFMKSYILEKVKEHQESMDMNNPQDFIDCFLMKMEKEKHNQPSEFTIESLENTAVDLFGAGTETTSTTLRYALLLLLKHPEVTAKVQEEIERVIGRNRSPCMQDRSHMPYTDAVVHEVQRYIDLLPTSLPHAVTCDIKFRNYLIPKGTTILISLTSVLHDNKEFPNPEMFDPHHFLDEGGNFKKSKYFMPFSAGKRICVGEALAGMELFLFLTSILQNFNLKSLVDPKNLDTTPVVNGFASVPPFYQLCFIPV
Cytochrome P450 2C19 (Homo sapiens), sequence (P33261 whole entry, looked up): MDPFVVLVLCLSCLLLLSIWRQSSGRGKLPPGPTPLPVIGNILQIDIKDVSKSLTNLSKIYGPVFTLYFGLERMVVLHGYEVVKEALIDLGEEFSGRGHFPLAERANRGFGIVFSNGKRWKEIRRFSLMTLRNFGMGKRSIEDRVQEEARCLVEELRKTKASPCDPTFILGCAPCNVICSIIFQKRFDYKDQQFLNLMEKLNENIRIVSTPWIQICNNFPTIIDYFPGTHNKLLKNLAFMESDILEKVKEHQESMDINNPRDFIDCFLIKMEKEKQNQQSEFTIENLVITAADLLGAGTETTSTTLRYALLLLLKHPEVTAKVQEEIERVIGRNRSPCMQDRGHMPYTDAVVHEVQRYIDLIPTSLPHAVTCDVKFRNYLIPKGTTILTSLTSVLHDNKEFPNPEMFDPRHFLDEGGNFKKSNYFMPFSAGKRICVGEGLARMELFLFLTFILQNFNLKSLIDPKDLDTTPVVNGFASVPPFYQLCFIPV
Cytochrome P450 1A2 (Homo sapiens), sequence (P05177 whole entry, looked up): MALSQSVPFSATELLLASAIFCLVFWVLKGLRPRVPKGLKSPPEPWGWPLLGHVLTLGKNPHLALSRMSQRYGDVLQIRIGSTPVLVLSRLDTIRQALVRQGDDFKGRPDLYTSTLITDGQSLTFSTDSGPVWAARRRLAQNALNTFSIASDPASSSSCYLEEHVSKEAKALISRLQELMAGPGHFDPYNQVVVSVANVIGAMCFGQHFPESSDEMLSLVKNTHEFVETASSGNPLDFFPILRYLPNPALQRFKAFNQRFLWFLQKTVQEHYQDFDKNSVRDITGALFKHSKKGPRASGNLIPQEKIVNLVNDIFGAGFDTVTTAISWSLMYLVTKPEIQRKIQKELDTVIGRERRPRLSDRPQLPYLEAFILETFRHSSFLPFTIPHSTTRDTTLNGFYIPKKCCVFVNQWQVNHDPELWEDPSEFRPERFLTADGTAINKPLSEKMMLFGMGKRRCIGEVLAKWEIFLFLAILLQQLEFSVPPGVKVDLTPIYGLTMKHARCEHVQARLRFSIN
Cytochrome P450 3A4 (Homo sapiens), sequence (P08684 whole entry, looked up): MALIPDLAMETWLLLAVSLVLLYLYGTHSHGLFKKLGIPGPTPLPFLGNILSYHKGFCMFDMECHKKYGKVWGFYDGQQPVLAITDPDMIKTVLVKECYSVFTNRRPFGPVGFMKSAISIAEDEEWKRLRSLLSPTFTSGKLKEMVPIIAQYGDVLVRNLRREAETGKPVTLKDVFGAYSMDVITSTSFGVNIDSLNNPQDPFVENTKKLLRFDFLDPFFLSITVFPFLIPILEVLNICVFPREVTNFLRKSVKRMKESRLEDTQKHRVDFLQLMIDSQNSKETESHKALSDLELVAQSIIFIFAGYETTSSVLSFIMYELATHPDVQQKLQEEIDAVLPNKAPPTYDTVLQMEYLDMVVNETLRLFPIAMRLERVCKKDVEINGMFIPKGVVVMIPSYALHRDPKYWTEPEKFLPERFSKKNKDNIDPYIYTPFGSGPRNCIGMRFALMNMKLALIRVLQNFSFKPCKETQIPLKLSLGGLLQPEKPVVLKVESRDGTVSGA
Voltage-gated inwardly rectifying potassium channel KCNH2 (Homo sapiens), sequence (Q12809 whole entry, looked up): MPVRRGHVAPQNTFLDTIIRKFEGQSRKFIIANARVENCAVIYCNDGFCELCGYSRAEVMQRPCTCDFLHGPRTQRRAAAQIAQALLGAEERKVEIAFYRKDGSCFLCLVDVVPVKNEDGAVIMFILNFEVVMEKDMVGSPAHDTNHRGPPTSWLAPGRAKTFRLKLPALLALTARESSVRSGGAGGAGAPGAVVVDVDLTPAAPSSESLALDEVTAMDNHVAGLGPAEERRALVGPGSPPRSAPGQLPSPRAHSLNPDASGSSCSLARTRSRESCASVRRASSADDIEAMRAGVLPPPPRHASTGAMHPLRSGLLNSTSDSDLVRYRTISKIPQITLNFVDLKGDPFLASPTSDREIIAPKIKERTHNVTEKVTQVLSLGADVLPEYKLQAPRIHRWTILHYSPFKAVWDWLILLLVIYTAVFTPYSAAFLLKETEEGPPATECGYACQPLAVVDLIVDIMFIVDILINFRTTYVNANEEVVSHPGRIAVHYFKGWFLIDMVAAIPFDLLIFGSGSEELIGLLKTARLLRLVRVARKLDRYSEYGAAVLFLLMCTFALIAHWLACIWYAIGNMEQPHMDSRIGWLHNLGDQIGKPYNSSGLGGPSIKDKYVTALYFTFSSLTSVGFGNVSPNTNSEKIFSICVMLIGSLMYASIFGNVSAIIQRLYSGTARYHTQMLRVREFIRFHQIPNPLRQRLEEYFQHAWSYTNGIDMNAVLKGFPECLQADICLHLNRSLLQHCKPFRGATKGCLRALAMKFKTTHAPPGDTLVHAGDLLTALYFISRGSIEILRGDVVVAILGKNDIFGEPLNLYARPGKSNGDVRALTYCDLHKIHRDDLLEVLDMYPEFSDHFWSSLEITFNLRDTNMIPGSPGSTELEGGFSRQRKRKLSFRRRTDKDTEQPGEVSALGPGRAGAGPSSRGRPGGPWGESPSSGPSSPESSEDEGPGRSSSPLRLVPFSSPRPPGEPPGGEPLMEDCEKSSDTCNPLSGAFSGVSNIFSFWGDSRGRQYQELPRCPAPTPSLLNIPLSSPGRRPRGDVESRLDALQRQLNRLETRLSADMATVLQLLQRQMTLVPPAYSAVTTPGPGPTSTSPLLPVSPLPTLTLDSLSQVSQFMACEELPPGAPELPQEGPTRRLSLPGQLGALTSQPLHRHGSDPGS
Nuclear receptor subfamily 1 group I member 2 (Homo sapiens), sequence (O75469 whole entry, looked up): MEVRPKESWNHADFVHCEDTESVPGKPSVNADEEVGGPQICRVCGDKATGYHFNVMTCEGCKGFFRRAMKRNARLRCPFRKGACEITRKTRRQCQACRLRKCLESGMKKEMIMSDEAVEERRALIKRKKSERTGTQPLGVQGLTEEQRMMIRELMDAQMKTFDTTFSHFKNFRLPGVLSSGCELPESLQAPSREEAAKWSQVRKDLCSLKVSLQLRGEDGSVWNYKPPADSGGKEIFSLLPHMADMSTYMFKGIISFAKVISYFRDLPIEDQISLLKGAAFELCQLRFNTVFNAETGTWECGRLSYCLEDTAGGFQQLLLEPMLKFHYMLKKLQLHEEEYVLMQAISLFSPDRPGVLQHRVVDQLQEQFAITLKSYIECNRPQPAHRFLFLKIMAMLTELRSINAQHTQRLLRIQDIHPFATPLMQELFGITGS

## CCCCCCCCCCCCCCCCCC(=O)OCC(O)CO (stereo not given)
[1]
  Potency: inactive
[2]
  Potency: inactive
[3]
  outcome: inactive
[4]
  Potency: inactive
[5]
  Potency: inactive
[6]
  max activation: 0.317% (inactive)
[7]
  Potency: inactive
[8]
  Potency: inactive
[9]
  Potency: inactive
[10]
  Potency: inactive
[11]
  Potency: inactive
[12]
  Potency: inactive
[13]
  Potency: inactive

## NCCNc1cccc2ccccc12
[1]
  Potency: inactive
[2]
  Potency: 66.9 µM (active) and inactive
[3]
  outcome: inactive
[4]
  Potency: inactive
[5]
  Potency: inactive
[6]
  max activation: -4.28% (inactive)
[8]
  Potency: inactive
[9]
  Potency: 5.02 µM (active) and 9.79 µM (active) and 12.3 µM (active)
[10]
  Potency: 31.7 µM (active) and 21.9 µM (active) and 12.3 µM (active)
[14]
  Potency: 20 µM (active) and 31 µM (active) and 27.5 µM (active)
[11]
  Potency: 632 nM (active) and 778 nM (active) and 723 nM (active)
[12]
  Potency: inactive
[13]
  Potency: 31.7 µM (active) and inactive

## N[C@@H](Cc1c[nH]c2ccc(O)cc12)C(=O)O
[1]
  Potency: inactive
[2]
  Potency: inactive
[3]
  outcome: inactive
[4]
  Potency: inactive
[5]
  Potency: inactive
[6]
  max activation: -0.341% (inactive)
[7]
  Potency: 4.47 µM (active)
[8]
  Potency: inactive
[9]
  Potency: 34.6 µM (active)
[10]
  Potency: inactive
[14]
  Potency: 27.5 µM (active) and 34.7 µM (active)
[11]
  Potency: 30.8 µM (active) and 30.9 µM (active)
[12]
  Potency: inactive

## CCCCCCCCOc1ccc(C(=O)c2ccccc2)c(O)c1
[1]
  Potency: inactive
[2]
  Potency: inactive
[3]
  outcome: inactive
[4]
  Potency: inactive
[5]
  Potency: inactive
[6]
  max activation: -2.91% (inactive)
[7]
  Potency: inactive
[8]
  Potency: inactive
[9]
  Potency: inactive
[10]
  Potency: inactive and 35.6 µM (active)
[14]
  Potency: 12.6 µM (active)
[11]
  Potency: inactive
[12]
  Potency: inactive
[13]
  Potency: inactive

## NC(N)=NC(N)=NCCc1ccccc1
[1]
  Potency: inactive
[2]
  Potency: inactive
[3]
  outcome: inactive
[4]
  Potency: inactive
[5]
  Potency: inactive
[6]
  max activation: -11.7% (inactive) and -9.14% (inactive)
[7]
  Potency: inactive
[8]
  Potency: inactive
[9]
  Potency: 5 µM (active) and 10 µM (active) and 8.71 µM (active)
[10]
  Potency: inactive
[12]
  Potency: inactive
[13]
  Potency: inactive

## NC(=O)N/N=C/c1ccc([N+](=O)[O-])o1
[1]
  Potency: inactive
[2]
  Potency: inactive and 42.4 µM (active) and 29.8 µM (active)
[3]
  outcome: inactive
[4]
  Potency: inactive and 58.4 µM (active)
[5]
  Potency: inactive and 7.7 µM (active)
[6]
  max activation: -4.99% (inactive)
[7]
  Potency: inactive
[9]
  Potency: inactive
[10]
  Potency: inactive and 39.9 µM (active) and 43.6 µM (active)
[11]
  Potency: inactive and 41.5 µM (active)
[12]
  Potency: inactive
[13]
  Potency: inactive

## CCCCCCCC(=O)OCC(O)CO (stereo not given)
[1]
  Potency: inactive
[2]
  Potency: inactive
[3]
  outcome: inactive
[4]
  Potency: inactive
[5]
  Potency: inactive
[6]
  max activation: -5.07% (inactive)
[7]
  Potency: inactive
[8]
  Potency: inactive
[9]
  Potency: 39.9 µM (active)
[10]
  Potency: 79.6 µM (active)
[11]
  Potency: inactive
[12]
  Potency: inactive
[13]
  Potency: inactive

## COC(=O)c1ccc(O)cc1
[1]
  Potency: inactive
[2]
  Potency: inactive
[3]
  outcome: inactive
[4]
  Potency: inactive
[5]
  Potency: inactive
[6]
  max activation: -1.51% (inactive)
[7]
  Potency: inactive
[8]
  Potency: inactive
[9]
  Potency: inactive
[10]
  Potency: inactive
[11]
  Potency: 32 µM (active) and 35.6 µM (active) and 27.5 µM (active)
[12]
  Potency: inactive
[13]
  Potency: inactive

## C#C[C@]1(O)CC[C@H]2[C@@H]3CCC4=CC(=O)CC[C@@H]4[C@H]3CC[C@@]21CC
[1]
  Potency: inactive
[2]
  Potency: inactive and 54.5 µM (active)
[3]
  outcome: inactive
[4]
  Potency: inactive
[5]
  Potency: 8.65 µM (active) and 54.5 µM (active) and 24.3 µM (active)
[6]
  max activation: -1.1% (inactive)
[7]
  Potency: inactive
[8]
  Potency: inactive
[9]
  Potency: inactive
[10]
  Potency: 2.83 µM (active) and 5.64 µM (active) and 2.45 µM (active)
[11]
  Potency: inactive
[12]
  Potency: inactive

## O=c1cc[nH]c(=O)[nH]1
[1]
  Potency: inactive
[2]
  Potency: inactive
[3]
  outcome: inactive
[4]
  Potency: inactive
[5]
  Potency: inactive
[6]
  max activation: -0.198% (inactive)
[7]
  Potency: inactive
[8]
  Potency: inactive
[9]
  Potency: inactive
[10]
  Potency: inactive
[11]
  Potency: inactive
[12]
  Potency: inactive
[13]
  Potency: inactive

## CC(C)(C)CC(C)(C)c1ccc(O)c(-n2nc3ccccc3n2)c1
[1]
  Potency: inactive
[2]
  Potency: inactive
[3]
  outcome: inactive
[4]
  Potency: inactive
[5]
  Potency: 27.7 µM (active) and 11.9 µM (active)
[6]
  max activation: -2.63% (inactive)
[7]
  Potency: inactive
[8]
  Potency: 7.94 µM (active)
[9]
  Potency: 40.5 µM (active) and inactive
[10]
  Potency: 36.1 µM (active) and 20 µM (active)
[12]
  Potency: inactive
[13]
  Potency: inactive

## COc1ccccc1O
[1]
  Potency: inactive
[2]
  Potency: inactive
[3]
  outcome: inactive
[4]
  Potency: inactive
[5]
  Potency: inactive
[6]
  max activation: -3.23% (inactive)
[7]
  Potency: inactive
[8]
  Potency: inactive
[9]
  Potency: inactive
[10]
  Potency: inactive
[11]
  Potency: inactive and 52.6 µM (active)
[12]
  Potency: inactive
[13]
  Potency: inactive

## CC1=NN(c2ccccc2)C(=O)C1
[1]
  Potency: inactive
[2]
  Potency: inactive
[3]
  outcome: inactive
[4]
  Potency: inactive
[5]
  Potency: inactive
[6]
  max activation: -4.19% (inactive)
[7]
  Potency: 25.1 µM (active)
[8]
  Potency: inactive
[9]
  Potency: 31.9 µM (active) and inactive
[10]
  Potency: 71.4 µM (active) and inactive
[12]
  Potency: inactive
[13]
  Potency: inactive
